Compound activity: PubChem, National Center for Advancing Translational Sciences (NCATS)
This excerpt belongs to a sample that is enriched for hits.
Integrin act MD: qHTS for Activators of Integrin-Mediated Alleviation for Muscular Dystrophy; alpha7betagal myoblasts, beta-gal FDG fluorescence, 48 h; Potency, µM (highest dose often 38.3 µM), without a hit: at the top dose activation, hits mostly activators; 350,000 compounds, 0.064% hits;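 also: potency is read from the fitted curve at half-maximal effect; 100% = response of the positive control SU9516; nearly all actives have a fitted effect of over 60% in size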
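alpha7betagal+/- myoblasts (passage 13, 250/well) treated 48 h at 37C with compounds at 1:260 dilution of DMSO stock. Lysed, then beta-galactosidase activity read as FDG fluorescence (ex 480/em 540) after 30 min, with pre-read for autofluorescence.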
ERG Ets-DNA blk: qHTS for Small Molecule Inhibitors of the ERG Ets/DNA interaction; Transcriptional regulator ERG (Homo sapiens), P11308; fluorescence polarization, His-ERG Ets domain / labelled DNA; Potency, µM (doses to about 76.9 µM), for the others: at the highest dose FP activity, negative = inhibition, actives largely listed as inhibitors; 370,000 compounds, 0.028% hits; AID 624246, 2012; active = well fitted inhibition curve with a large enough effect in the polarisation, with a control signal flat; inconclusive = small, poorly fitted or top-dose-only effect, or effect the other way, or a change in a side signal; inactive = no such curve, though single readings can be large or run the other way; the % refers to the polarisation;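 also: polarization taken with two DNA probes labelled with fluorescein and Texas red; potency is read from the fitted curve at half-maximal effect; % of control where 0% means no effect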
Target sequence (P11308 whole entry, looked up, the tested form may be a part): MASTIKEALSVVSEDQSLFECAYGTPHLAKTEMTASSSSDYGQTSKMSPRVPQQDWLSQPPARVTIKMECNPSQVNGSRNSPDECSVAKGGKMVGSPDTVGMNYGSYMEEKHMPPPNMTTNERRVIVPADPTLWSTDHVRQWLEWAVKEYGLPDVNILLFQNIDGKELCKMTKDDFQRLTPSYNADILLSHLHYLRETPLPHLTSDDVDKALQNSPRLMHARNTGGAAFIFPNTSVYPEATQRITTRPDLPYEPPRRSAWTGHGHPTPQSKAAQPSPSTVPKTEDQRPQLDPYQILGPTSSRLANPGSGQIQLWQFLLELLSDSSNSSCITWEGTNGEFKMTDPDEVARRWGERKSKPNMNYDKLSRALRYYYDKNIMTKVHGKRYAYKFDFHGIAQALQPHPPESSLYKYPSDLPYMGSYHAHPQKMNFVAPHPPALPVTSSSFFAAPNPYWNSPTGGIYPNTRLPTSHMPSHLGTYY
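His-tagged ERG Ets domain (1 uM in the protein solution; 300mM KCl, 50mM Tris-HCl, 1mM EDTA, 1mM DTT, pH 7.5) received compound, then a probe mix of 5 nM fluorescein-DNA and 100nM Texas-615-DNA. Fluorescence polarization was read for both dyes.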
VP16 counter: VP16 counterscreen qHTS for inhibitors of ROR gamma transcriptional activity; AID 2546, 2010; Drosophila S2 Gal4-VP16 UAS-luciferase, luminescence, 20 h; 310,000 compounds, 3.5% hits; Potency, µM (top dose mostly 53.6 µM), inactives show at the highest dose activity, negative = inhibition, hits mostly inhibitors;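 also: Gal4-VP16 expression switched on by copper sulfate through the metallothionein promoter; potency is read from the fitted curve at half-maximal effect; % is scaled to controls: 0 for no effect and ±100 for the full control effect; nearly all actives have a fitted effect of over 50% in size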
RORgamma inh: qHTS for inhibitors of ROR gamma transcriptional activity; Nuclear receptor ROR-gamma (Mus musculus), P51450; Drosophila S2 Gal4-RORgamma UAS-luciferase reporter, 20 h; Potency, µM (series often up to 53.6 µM), for the others: at the highest dose activity change, negative = inhibition, most hits filed as inhibitors; 310,000 compounds, 5.4% hits; AID 2551, 2010; also: potency is read from the fitted curve at half-maximal effect; % is scaled to controls: 0 for no effect and ±100 for the full control effect; nearly all actives have a fitted effect of over 60% in size
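Luciferase reporter read in Schneider cells carrying Gal4-RORγ (mouse) and UAS-Photinus luciferase; cells given compound 1 h before 700 uM copper sulfate induction, then incubated 20 h at ambient temperature.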
Giardia kill: Small Molecules that selectively kill Giardia lamblia: qHTS; Giardia lamblia trophozoite viability; activity change, % at 7.66 µM, hits read low; 340,000 compounds, 0.15% hits; in the data active = activity change below about -80%; inconclusive = between about -30% and that limit;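 also: parasites exposed to compound for two days anaerobically before the ATP read; % is scaled to controls: 0 for no effect and ±100 for the full control effect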
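Luminescent ATP signal served as the viability read-out, measured 15-30 min after adding ATP detection reagent to trophozoites that had been incubated with compounds for 48 hrs at 37 deg C anaerobically at 100 cells/well.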
* marks the source's active call; other numbers are inactive results; u = inconclusive; x = no result shown; [ ] = another dose, or the depositor's remark. Unless noted, calls follow the shape of the dose curve; as a rule, active = well fitted curve in the direction sought with a large enough effect; inconclusive = small, poorly fitted or top-dose-only effect, or another doubt; inactive = no such curve, though single readings can be large; an effect the other way counts as inactive or inconclusive.

SMILES | Integrin act MD | ERG Ets-DNA blk | VP16 counter | RORgamma inh | Giardia kill
O=C(CNC(=O)c1ccccc1Br)N/N=C/c1cccs1 | -13.9% | 9.2% | 1.1% | 0.4% | 2.4
CCCN(C(=O)c1ccc(S(=O)(=O)N2CCCC2)cc1)C1CCS(=O)(=O)C1 (centres undefined) | 5.01µM* | 16.7% | x | x | 12.1
S=c1[nH]nc(-c2ccccn2)n1/N=C/c1cccc2ccccc12 | -0.9% | 2.5% | u | 2.24µM* | 2.4
COc1cc2c(cc1OC)C(c1cc(Br)ccc1F)N(C(=O)CCl)CC2 (centres undefined) | -58.3% | 11.1% | u | 7.94µM* | -10.9
Cc1cccnc1Nc1nc(-c2ccc(O)c(O)c2)cs1 | 6.9% | -3.2% | 7.08µM* | -111.5% | -13.6
COc1ccc(-n2c(C)nc3cc(C(=O)N4CCOCC4)ccc32)cc1 | 5.9% | 1.9% | -6.6% | 2µM* | -0.7
O=C1CCN(CCc2ccccc2)CCN1C(CSc1ccc(Br)cc1)Cc1ccccc1 (centres undefined) | x | x | 4.2% | u | 3.1
CC(C)c1ccc(NC(=O)c2ccc(F)c(S(=O)(=O)N3CCc4ccccc4C3)c2)cc1 | x | -1.4% | x | x | x
COc1ccccc1C1C=C(c2ccc(Cl)cc2)Nc2nc(-c3ccc(Cl)cc3)nn21 (centres undefined) | x | 0.5% | x | x | x
COc1ccc(CC(=O)NCc2ccccn2)cc1OC | -18.4% | 2.8% | -5.6% | 11.2µM* | -2.4
CCOC(=O)c1cc(C)sc1NC(=O)CN1CCN(C(=O)C2CCCO2)CC1 (centres undefined) | 5.2% | -2.2% | -5.4% | -38.7% | -22.2
Clc1ccc(-c2nnc(Sc3nc4ccccc4o3)c3ccccc23)cc1 | -52.9% | x | u | 6.31µM* | -5.7
Cn1c(/C=C/c2cccc([N+](=O)[O-])c2)c([N+](=O)[O-])c(=O)n(C)c1=O | -47.2% | 5.5% | u | 15.8µM* | -11.8
Cc1occc1C(=O)N/N=C/c1sc(N2CCOCC2)nc1-c1ccccc1 | u | 20.1% | u | 12.6µM* | -11.6
CC12CC3(C)CC(C)(C1)CC(C(=O)NC(=S)N1CCOCC1)(C2)C3 | -19.3% | x | u | 0.891µM* | -4.6
O=c1c2c(nc3n1CCCCC3)-c1ccccc1CC21CCCC1 | -46.5% | -7.4% | -8.3%[0.365 µM] | 18.4% | -4.3
CC(C(=O)N(C)C1CCS(=O)(=O)C1)N1C(=O)/C(=C/c2ccc(F)cc2)SC1=S (centres undefined) | -31.7% | 11.3% | 15.8µM* | -7.5% | 29.3
COc1ccc(O)c(-c2cc(-c3cccs3)[nH]n2)c1 | 33.8% | u | u | 3.98µM* | -6.6
CN(C)c1ccc(/C=C(\C#N)c2ccccn2)cc1 | -11.6% | -0.4% | 7.94µM* | 7.08µM* | -98.4*
COc1ccc(N2CCN(c3ncnc4onc(C)c34)CC2)cc1 | x | 0.6% | x | x | x
Clc1nssc1=Nc1ccc(Br)cc1 | -13.9% | 3.3% | u | u | -11.2
CC1CC(C)CN(C(=S)Nc2ccc(SC(F)F)cc2)C1 (centres undefined) | 6.7% | -9.5% | 11.2µM* | 5.01µM* | 16.1
CC(C)CCNC(=O)CCCOc1cc(=O)n(C)c2ccccc12 | u | 3.4% | 11.4% | 12.6µM* | -11.7
O=c1c2c3c(sc2[nH]c(=S)n1Cc1ccco1)CCC3 | -20.2% | 8.5% | u | u | 3.4
O=C(NC(=S)NNC(=O)c1ccccc1O)c1ccccc1 | -7.2% | -5.6% | -7.6% | 11.2µM* | -22.7
SMILES | Integrin act MD | ERG Ets-DNA blk | VP16 counter | RORgamma inh | Giardia kill
Cc1ccc(-n2[nH]c(C)c(/C=N/NC(=O)c3ccc([N+](=O)[O-])cc3)c2=O)c(C)c1 | x | x | 5.01µM* | 1.78µM* | x
Cc1ccccc1OCc1n(CC(=O)OC2CC(C)CCC2C(C)C)c2ccccc2[n+]1C (centres undefined) | -66.9% | 4.3% | 17.8µM* | u | -2.2
COc1ccc(-n2c(=S)[nH]c3cc(C(=O)Nc4cc(C(N)=O)ccc4OC)ccc3c2=O)c(OC)c1 | 0.0% | 3.0% | -2.8% | -56.3% | -4.9
N/C(=N\OC(=O)c1cc([N+](=O)[O-])ccc1Cl)c1ccccn1 | 0.0% | -0.6% | u | 3.98µM* | -14.9
CCOC(=O)c1c(NC(=O)CSc2nncs2)sc(C)c1-c1ccccc1 | -25.9% | -5.0% | 0.447µM* | -24.8% | -15.5
O=C(O)c1c(Cl)c(Cl)c(Cl)c(Cl)c1-c1c2cc(I)c(=O)c(I)c-2oc2c(I)c(O)c(I)cc12 | x | x | u | 14.1µM* | x
CC(=O)Nc1ccc(S(=O)(=O)Nc2ccc(Cc3ccncc3)cc2)cc1 | 23.0% | 3.0% | 10µM* | u | -13.4
COc1ccc(CCn2c(C)cc(C(=O)CSc3nnnn3-c3ccccc3)c2C)cc1 | 8.9% | 11.8% | -5.9% | -12.3% | -1.4
COc1ccc(CCN(Cc2ccccn2)C(=S)Nc2ccccc2F)cc1OC | 0.0% | 4.2% | -4.1%[10 µM] | 12.6µM* | -3.1
COc1ccc2oc(=O)c(-c3nc4ccccc4o3)cc2c1 | 12.1% | 2.3% | 1.7% | 3.8% | 14.9
CCN(CC)CCn1c(=S)[nH]c2cc(C(=O)NCc3ccccc3)ccc2c1=O | 15.1% | x | x | x | x
COc1ccc(C2NC(=O)C(C#N)=C(S)N2c2ccccc2)cc1OC (centres undefined) | -8.0% | 9.7% | u | u | -7.3
COc1ccc(C(NC(=O)c2cccnc2)c2cc(Cl)c3cccnc3c2O)cc1OC (centres undefined) | -1.1% | 6.8% | 3.98µM* | 2µM* | -1.1
COCCCNC(=O)Cn1c(=O)nc(-c2ccccc2)c2ccccc21 | x | -4.7% | x | x | x
CC(c1ccco1)N(C(=O)COc1ccc(Cl)cc1)c1ccccn1 (centres undefined) | -5.2% | 0.1% | 19.5% | 24.5% | -7.6
O=C(Nc1ccc(-c2nc3ccccc3s2)c(OC(=O)c2ccccc2)c1)c1ccccc1 | 5.3% | -3.6% | -20.0% | 1.26µM* | -4.4
Cc1ccc(C(=O)NC(=S)N(C)C2CCCCC2)cc1Br | x | x | 0.501µM* | 0.224µM* | x
COC1OC(COCc2ccccc2)C(N)C(OCc2ccccc2)C1OCc1ccccc1 (centres undefined) | 0.0% | 4.4% | x | x | -0.3
CCOC(=O)c1c(C)oc2c1c(/C=N/c1ccccn1)c(O)c1ccccc12 | x | x | x | x | -6.5
Cc1[nH]n2c(=O)cc(C(C)(C)C)nc2c1-c1ccccc1 | -22.6% | 4.5% | 3.16µM* | 1.41µM* | 0.4
O=C1CC(c2ccccc2)CC(O)=C1C=Nc1ccccc1O (centres undefined) | -24.8% | -4.9% | -23.1% | 11.2µM* | 0.7
COc1ccc(OCCCn2cc(/C=C3/C(=N)N4C=C(C)SC4=NC3=O)c3ccccc32)cc1 | -7.1% | -9.4% | 1.58µM* | 0.794µM* | -6.4
CCCCn1c(N)c(N(CC(C)C)C(=O)CCNC(=O)c2ccc([N+](=O)[O-])cc2)c(=O)[nH]c1=O | 2.2% | 4.6% | x | x | -3.3
CCOC(=O)c1ccc(NC(=S)Nc2cccc(N)n2)cc1 | 27.4% | -3.7% | -1.8% | 4.7% | 14.3
COC(=O)NNC(=O)c1ccc(C(C)(C)C)cc1 | -4.3% | 1.9% | -9.7% | 13.3% | -6.7
